DRD3 agonist: qHTS of D3 Dopamine Receptor Agonist: qHTS; D3R DiscoveRx beta-arrestin cells, luminescence, 90 min; max activation, %; D(3) dopamine receptor (Homo sapiens), P35462; 410,000 tested, 0.58% active; in the data active means max activation above about 30%
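Cells at 1500/well, incubated overnight, then treated with pinned compounds (dopamine as control) for 90 min at 37 degrees C. DiscoveRx reagent added for 30 - 60 minutes at room temperature; luminescence read.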
DRD3 antagonist: qHTS of D3 Dopamine Receptor Antagonist: qHTS; D(3) dopamine receptor (Homo sapiens), P35462; D3R cells, DiscoveRx beta-arrestin luminescence, antagonist mode; stronger effect = lower value; max response, negative = inhibition, %; AID 652054, 2013; 360,000 tested, 2.5% active; in the data active means max response below about -50%; inconclusive means no clear call, values can overlap the other calls
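Cells plated overnight at 1500 cells/well, then exposed to library compounds with dopamine controls for 90 minutes at 37 degrees C. DiscoveRx reagent added for 30–60 minutes at room temperature; luminescence read, quantitative HTS format.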
MCF10A rerep: A quantitative high throughput screen for small molecules that induce DNA re-replication in MCF 10a normal breast cells. MCF 10A DNA re-replication, Hoechst nuclear intensity, 48 h. Potency, µM (top dose mostly 46.1 µM), actives largely listed as activators. 350,000 tested, 2.9% active; further: nearly all actives have a fitted effect of over 50% in size
SW480 rereplic: A quantitative high throughput screen for small molecules that induce DNA re-replication in SW480 colon adenocarcinoma cells; SW480 DNA re-replication, Hoechst DNA content imaging, 48 h; AID 624297, 2012; Potency, µM (highest dose often 46.1 µM), actives largely listed as activators; 340,000 tested, 1.8% active; further: nearly all actives have a fitted effect of over 55% in size
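Quantitative HTS format with DMSO vehicle controls; 48 hr drug incubation at 37 C, then 40 min Hoechst staining and scanning imager measurement at 405 nm excitation.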
KB-3-1 tox: qHTS assay for MDR1-selective chemotherapeutics: Primary screen using the parental adenocarcinoma cell KB-3-1; KB-3-1 viability, CellTiter-Glo ATP luminescence, 72 h; Potency, µM (highest dose often 46.1 µM), actives largely listed as cytotoxic; 400,000 tested, 1.4% active; AID 1347075, 2019; further: nearly all actives have a fitted effect of over 60% in size
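Using CellTiter-Glo luminescence, growth of non-resistant KB-3-1 adenocarcinoma cells is assessed 72 h after pin-tool compound addition at 37 °C. Normalized responses across the concentration series yield fitted curves.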
KB-V1 MDR tox: qHTS assay for MDR1-selective chemotherapeutics: Primary screen using the drug-selected MDR subline cells KB-V1 | KB-V1 MDR cells viability, CellTiter-Glo, 72 h | Potency, µM (titrated, usually from 46.1 µM), usual class: cytotoxic | 400,000 tested, 3.4% active | AID 1347076, 2019; further: nearly all actives have a fitted effect of over 60% in size
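Potencies derive from concentration-effect curves fitted to normalized luminescence (CellTiter-Glo) of KB-V1 cells treated for 72 h at 37 degrees C in phenol-red-free DMEM containing 10% FBS.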
A number is an active result; . = inactive; ? = inconclusive; / = no result shown; [ ] = remark or other dose. Rows were chosen to be rich in hits. Some 8.9% of all compounds tested hit in one or more screens of this group. Unless noted, the call rests on the fitted dose curve; in most records, active means well fitted curve in the direction sought with a large enough effect; inconclusive means small, poorly fitted or top-dose-only effect, or another doubt; inactive means no such curve, though single readings can be large; an effect the other way counts as inactive or inconclusive.

SMILES	DRD3 agonist	DRD3 antagonist	MCF10A rerep	SW480 rereplic	KB-3-1 tox	KB-V1 MDR tox
COc1cccc(/C=C/C(=O)Nc2ccc(OC)nc2)c1	.	.	.	.	?	18µM
Nc1nonc1-n1nnc(C(=O)N/N=C/c2ccccc2)c1CN1CCc2ccccc21	.	.	.	.	?	.
Cc1ccc(OCC(O)Cn2c(N)nc3c2c(=O)n(C)c(=O)n3C)cc1 (stereo not drawn)	52.8	.	.	.	.	.
CC(=O)Nc1ccc(/C=C/c2ccncc2)cc1	/	/	/	/	?	.
Cc1ccc(C(c2nnnn2Cc2cccs2)N2CCN(Cc3ccc4c(c3)OCO4)CC2)cc1 (stereo not drawn)	.	-53.1	.	?	?	.
O=C(O)c1ccc(Oc2nc3ccccc3s2)cc1	.	.	.	.	.	.
Cc1ccccc1C(=O)N/N=C/c1ccc([N+](=O)[O-])s1	.	.	.	?	.	?
CN(C1CCCCC1)S(=O)(=O)c1ccc2c(c1)c(=O)c(C(=O)N1CCN(c3ccccc3)CC1)cn2C	.	/	/	/	.	?
O=C(O)CN1C(=O)/C(=C\c2cc([N+](=O)[O-])ccc2OCc2ccccc2Cl)SC1=S	.	.	.	.	.	.
CN(C)CCCN(C(=O)CCSc1ccccc1)c1nc2cc3c(cc2s1)OCO3	.	-50	?	.	?	?
O=C(CN1CCCCCC1)Nc1cc(C(F)(F)F)ccc1Cl	.	-77	.	.	?	.
CCN(CC)c1ccc(N=Nc2nn(C)c(C)c2[N+](=O)[O-])cc1	.	-59	.	.	.	.
COc1ccc(S(=O)(=O)N2CC(C(=O)O)Oc3ccccc32)cc1 (stereo not drawn)	.	.	.	.	.	.
CCOc1cc(/C=N/Nc2cc(C)nc(-n3nc(C)cc3C)n2)ccc1O	.	-175	?	?	.	.

Assay outcomes from PubChem.
